compound: Nc1ncnc2c1ncn2[C@@H]1O[C@H](COP(=O)(O)OP(=O)(O)OP(=O)(O)O)[C@@H](O)[C@H]1O [adenosine 5'-triphosphate]; assay: log2 fold change of tryptic peptide abundance, ligand vs vehicle (limited proteolysis) (log2 ratio); higher = more trypsin-susceptible (destabilized); conditions: ligand concentration: 5 mM; sample: E. coli desalted lysate; replicate design: treated before aliquoting
Procedure: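 HT-PELSA: desalted E. coli K-12 BW25113 lysate (with 12 mM MgCl2) incubated with 5 mM ATP (pH 7) or water for 30 min at 25 C, then a 4 min trypsin pulse at 22 C. Peptides were quantified by DIA-MS (4 replicates). Value is the peptide log2 fold change (treated/control); negative = stabilized. Scale: negative = ligand-stabilized region.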
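Further: lysate desalted by size exclusion to strip endogenous ATP, peptide intensities built from DIA-NN precursor signals, and peptides missing any value discarded before comparison.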

Target	log2 fold change
UniProt P76542 (peptide sequence: VAEDWFATR, peptide start residue: 108)	-0.902
UniProt P23839 (peptide sequence: YLETYFRLPEQFR, peptide start residue: 31)	0.91
MurD (peptide sequence: YLNGDNVR, peptide start residue: 359) (UniProt P14900)	-1.33
UniProt P0A800 (peptide sequence: IGNRFDLVLVAAR, peptide start residue: 13)	-0.922
UniProt P39364 (peptide sequence: IIGQLMSDIR, peptide start residue: 82)	-0.915
UniProt P39452 (peptide sequence: IIDTYAEATR, peptide start residue: 646)	-1.19
UniProt P16525 (peptide sequence: TTFEHIVTVESELPTAAR, peptide start residue: 122)	0.318
UniProt P46889 (peptide sequence: FRDNPSPLTVVLGK, peptide start residue: 957)	-1.51
UniProt P00350 (peptide sequence: RIDKEGVFHTEWLD, peptide start residue: 455)	-0.396
UniProt P36547 (peptide sequence: TANLHHLYHEPLPENLK, peptide start residue: 6)	-0.813
UniProt P76330 (peptide sequence: FGHQAGDR, peptide start residue: 447)	-3.47
UniProt P77171 (peptide sequence: GRQGAQLTLPGEQFLTHAVR, peptide start residue: 61)	0.909
UniProt P27830 (peptide sequence: ASSDHLVR, peptide start residue: 172)	-0.668
UniProt P0AEH3 (peptide sequence: VGQQLMSK, peptide start residue: 91)	0.523
UniProt P76558 (peptide sequence: TNLFMKPIFSQAR, peptide start residue: 427)	0.538
UniProt P11454 (peptide sequence: IELGEIDR, peptide start residue: 867)	-1.19
UniProt P16691 (peptide sequence: VGFNANLRDPNMR, peptide start residue: 36)	-0.259
UniProt P25553 (peptide sequence: VAFGGKAVEGK, peptide start residue: 351)	1.48
UniProt P33643 (peptide sequence: IKEWILDQR, peptide start residue: 36)	-0.691
UniProt P37197 (peptide sequence: GDENALTAQQK, peptide start residue: 330)	-0.521

Target	log2 fold change
UniProt P64554 (peptide sequence: NGFSCQIETSGTHEVR, peptide start residue: 111)	-0.431
UniProt P39177 (peptide sequence: FEEHLQHEAQER, peptide start residue: 58)	-2.59
UniProt P03817 (peptide sequence: FGAIGIGSR, peptide start residue: 85)	0.339
UniProt P33368 (peptide sequence: IINITSVHEHTPLPDASAYTAAK, peptide start residue: 135)	0.894
UniProt P77775 (peptide sequence: TGVVLAPDGGILGK, peptide start residue: 163)	-0.725
UniProt P75863 (peptide sequence: WVGPQMTR, peptide start residue: 122)	-0.577
UniProt P25741 (peptide sequence: LSDVGVDTMK, peptide start residue: 84)	-0.922
UniProt P07862 (peptide sequence: AWTTLGCK, peptide start residue: 244)	-0.633
UniProt P77552 (peptide sequence: AENTVVTGAGWLK, peptide start residue: 41)	0.332
UniProt P37342 (peptide sequence: SESLDDFFTR, peptide start residue: 261)	0.46
UniProt P08394 (peptide sequence: HCYPLPR, peptide start residue: 171)	1.13
UniProt P23874 (peptide sequence: ISVAGAQEK, peptide start residue: 149)	-4.86
UniProt P39187 (peptide sequence: VLQHIAGR, peptide start residue: 63)	0.842
UniProt P36995 (peptide sequence: VTFSIESGAK, peptide start residue: 51)	-0.289
UniProt P37327 (peptide sequence: AMAIHEHIR, peptide start residue: 37)	-0.62
UniProt P76177 (peptide sequence: KRIVQSPDVIPADSEAGR, peptide start residue: 179)	2.16
UniProt P0AB12 (peptide sequence: VVSVETAQAAR, peptide start residue: 129)	0.652
UniProt P27828 (peptide sequence: DTTERPEAVTAGTVR, peptide start residue: 309)	-0.6
UniProt P31060 (peptide sequence: ALAGELPLLKGER, peptide start residue: 48)	-1.32
UniProt P0A698 (peptide sequence: SSLAFDTLYAEGQRR, peptide start residue: 38)	2.9

— the supplement of paper PMC12819154, “High-throughput peptide-centric local stability assay extends protein–ligand identification to membrane proteins, tissues and bacteria” (Nature Structural & Molecular Biology, 2025)
